We go through 66 compounds from PubChem BioAssay (Tox21).

This assay in a line: p53 small molecule agonists, cell-based qHTS assay with human liver microsomes (AID 1963577).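 For activation: p53 response element beta-lactamase reporter cells with liver microsomes plus NADPH.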 Summed up: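 Metabolically competent format: test substances, human liver microsomes and NADPH (both 0.5 mg/mL final) incubated with p53RE-bla cells 16 h at 37 C. Beta-lactamase reporter signal then quantified by fluorescence.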

“And” between values parts separate entries of the source, which are not always exact repeats. Equal entries are not always repeated. Results filed as inconclusive are left out. A call without a number means that no potency is given here. The source made the active and inactive calls. Calls come from the whole dose curve.
Potency is the fitted concentration of half-maximal effect.

As for `CCCCCCOC(=O)CC`, the Potency entry was “inactive”.

Take `Cc1cccc(N)n1`: the Potency entry was “inactive”.

As to `O=C1CC2CC1C1CCCC21` (stereo unspecified), the Potency entry was “inactive”.

Turning to `Cc1ccc(O)c([N+](=O)[O-])c1`, the Potency result was “inactive”.

`Cc1occc1SSc1ccoc1C`: the Potency result is “inactive”.

`O=c1n(CCO)c(=O)n(CCO)c(=O)n1CCO`: the Potency result was “inactive”.

For `CCCCOC(=O)C(=O)OCCCC`, the Potency entry was “inactive”.

Take `CC(C)(c1cc(Br)c(O)c(Br)c1)c1cc(Br)c(O)c(Br)c1`: the Potency result is “inactive”.

As for `Nc1c2ccccc2nc2ccccc12`, the Potency is 11.3 µM (active) and 19.9 µM (active).

On to `Cc1nc(C)c(C)nc1C`, for which the Potency entry is “inactive”.

Regarding `COc1nc(N)nc2nc[nH]c12`, the Potency entry was “inactive”.

With `COc1ccccc1NC(=O)CC(C)=O`, the Potency result is “inactive”.

Turning to `C=CC(=O)NC(C)C`, the Potency entry is “inactive”.

Take `CC(C)(C)NC(N)=O`: the Potency entry is “inactive”.

For `CN1CCCC1=O`, the Potency entry was “inactive”.

Regarding `CCOc1ccc(Cc2nccc3cc(OCC)c(OCC)cc23)cc1OCC`, the Potency result was “inactive”.

`O=C(O)c1cccc(Cl)c1Cl`: the Potency entry was “inactive”.

As to `CCN(CC)c1ccc(C=O)c(O)c1`, the Potency entry is “inactive”.

`N#C[C@@H]1C[C@@H]2C[C@@H]2N1C(=O)[C@@H](N)C12CC3CC(CC(O)(C3)C1)C2`: the Potency result is “inactive”.

On to `Nc1ccc(N=Nc2ccccc2)c(N)n1`, for which the Potency result is “inactive”.

For the compound `CC(C)(C)c1ccc(C=O)cc1`, the Potency entry is “inactive”.

As for `CC[C@H](c1ccc(O)cc1)[C@@H](CC)c1ccc(O)cc1`, the Potency entry is “inactive”.

As for `C[Si](C)=O`, the activation is 3.5% [at 5.99 µM] (inactive).

As for `CC(C)[C@H]1CC[C@@H](C)CC1=O`, the Potency result was “inactive”.

On to `CCC(C)C(=O)OCCc1ccccc1` (stereo unspecified), for which the Potency result is “inactive”.

Consider `NS(=O)(=O)c1cc2c(cc1Cl)NC(C1CC3C=CC1C3)NS2(=O)=O` (stereo unspecified), for which the Potency entry was “inactive”.

Take `O=c1oc2c(O)c(O)cc3c(=O)oc4c(O)c(O)cc1c4c23`: the activation is -4.17% [at 13.5 µM] (inactive).

On to `C=C(C)C(=O)OCCOCCOCCOC(=O)C(=C)C`, for which the Potency result was “inactive”.

Turning to `O=c1[nH]c2cc(C(F)(F)F)c(N3CCOCC3)cc2n(CP(=O)(O)O)c1=O`, the Potency result is “inactive”.

For `O[C@@H]([C@H](O)[C@H](O)CBr)[C@H](O)CBr`, the Potency result is “inactive”.

In the case of `CC(C)CCCCCCc1ccc(O)cc1`, the Potency result is “inactive”.

For the compound `CNC(=O)[C@H]1O[C@@H](n2cnc3c(NCc4cc(Cl)ccc4OCc4cc(C)no4)ncnc32)[C@H](O)[C@@H]1N`, the Potency result is “inactive”.

For the compound `C=C(C)C(=O)NCCC[N+](C)(C)C`, the Potency entry was “inactive”.

For the compound `CC[C@]1(O)C[C@@H]2CN(CCc3c([nH]c4ccccc34)[C@@](C(=O)OC)(c3cc4c(cc3OC)N(C)[C@H]3[C@@](O)(C(=O)OC)[C@H](OC(C)=O)[C@]5(CC)C=CCN6CC[C@]43[C@@H]65)C2)C1`, the Potency result was “inactive”.

For the compound `CN(C)Cc1ccccc1O`, the Potency entry is “inactive”.

With `CC(=O)Oc1cccc(O)c1`, the Potency entry was “inactive”.

`CCCCCCCC/C=C\CCCCCCCC(=O)OCCCC`: the activation is -3.86% [at 13.5 µM] (inactive).

Regarding `c1cnccn1`, the Potency result is “inactive”.

As to `CC(=O)Oc1ccccc1C(=O)Nc1ncc([N+](=O)[O-])s1`, the Potency entry was “inactive”.

As to `CCOc1ccccc1C(N)=O`, the Potency entry is “inactive”.

Turning to `CCCC(=O)c1ccccc1`, the Potency entry is “inactive”.

With `CCCC(=O)OCc1ccccc1`, the Potency entry was “inactive”.

Regarding `CCCCc1ccc2cccc(S(=O)(=O)O)c2c1`, the Potency entry was “inactive”.

Turning to `CN1CCCC1`, the Potency result was “inactive”.

As for `CC1=CC(=O)[C@H]2C[C@@H]1C2(C)C`, the Potency entry is “inactive”.

Regarding `Cc1ccc(S(=O)(=O)NC2CCCCC2)cc1`, the Potency result was “inactive”.

Turning to `CN(CC1(C)CCCO1)S(=O)(=O)c1ccc(Cl)c(S(N)(=O)=O)c1` (stereo unspecified), the Potency result was “inactive”.

On to `C=C(C)C(=O)OCCCCCCCC(C)C`, for which the Potency result is “inactive”.

For `ClCCCl`, the Potency entry is “inactive”.

As for `CCCCCC(C)=O`, the Potency result was “inactive”.

For `Oc1ccccc1O`, the Potency entry is “inactive”.

With `N#CCc1cccc(C(F)(F)F)c1`, the Potency result was “inactive”.

For the compound `CC1(C)C2=CCCC(C)(C)[C@]23CC[C@H]1C3`, the Potency result is “inactive”.

For the compound `CN(C1CCCCC1)S(=O)(=O)c1ccccc1N`, the Potency result was “inactive”.

Consider `CC/C=C\CCOC(=O)CC`, for which the Potency result is “inactive”.

`O=C(Nc1ccc(Cl)cc1)Nc1ccc(Cl)c(Cl)c1`: the Potency result was “inactive”.

As for `CC(C)CCCCOC(=O)c1ccccc1C(=O)OCCCCC(C)C`, the Potency result was “inactive”.

For `COCCCC/C(=N\OCCN)c1ccc(C(F)(F)F)cc1`, the Potency entry was “inactive”.

`CC(=O)OCCOCCOCCOC(C)=O`: the Potency result is “inactive”.

Take `Cc1ccc2n[nH]nc2c1`: the Potency result is “inactive”.

Take `COC(=O)CCC(=O)O`: the Potency entry was “inactive”.

Regarding `O=C(O)c1ccccc1[N+](=O)[O-]`, the Potency entry is “inactive”.

`CCC(C)NC(N)=O` (stereo unspecified): the Potency result was “inactive”.

In the case of `CC(=O)CC/C=C(\C)CC/C=C(\C)CC/C=C(\C)CCC=C(C)C`, the Potency result is “inactive”.

For the compound `CC1CC(OC(=O)c2ccccc2O)CC(C)(C)C1` (stereo unspecified), the Potency result is “inactive”.

In the case of `Cc1cc(O)cc2c1O[C@](C)(CCC[C@H](C)CCC[C@H](C)CCCC(C)C)CC2`, the Potency result is “inactive”.
